Screening data (PubChem)
This is a sample that favours compounds with a hit; in the whole collection about 17% have one here.
HT1080-NT tox: kills 2HG-producing HT-1080-NT fibrosarcoma cells | HT-1080-NT fibrosarcoma viability, CellTiter-Glo ATP luminescence, 48 h | Potency, µM (highest dose often 46.1 µM), for the others: at the highest dose activity, negative = less viability, actives largely listed as cytotoxic | hit rate 1.6% among 360,000 | AID 686970;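 further: NT is the 2HG producing partner of a matched IDH1 knockdown line; 0% = DMSO-treated cells and -100% = media-only wells without cells; nearly all actives have a fitted effect of over 55% in size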
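A 48-hour cytotoxicity screen used HT-1080-NT cells plated 2 hours before compound delivery. ATP-based CellTiter-Glo luminescence measured viability, normalized to DMSO and no-cell controls.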
DT40 TDP1 CPT: DT40-hTDP1 cell growth loss with CPT | AID 686979 | hit rate 12% among 420,000 | chicken DT40 Tdp1-/-;hTDP1 cells + 20 nM CPT, ATP luminescence, 48 h | Potency, µM (doses to about 46.2 µM), inactives show at the highest dose activity change, negative = growth inhibition, usual class: inhibitors; further: on the % scale 0 is the no-effect control and ±100 the full control effect; nearly all actives have a fitted effect of over 55% in size
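Chicken DT40 Tdp1-/- cells complemented with human TDP1, 400 cells/well, exposed to compounds plus 20 nM camptothecin for at least 48 h at 37 C; viability read as ATP content by CellTiter-Glo luminescence.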
HT1080 IDH1KD tx: HT-1080 IDH1 knockdown cell toxicity (counter line); Potency, µM (highest dose often 46.1 µM), without a hit: top-dose activity, negative = toxicity, usual class: cytotoxic; hit rate 2% among 360,000; HT-1080 IDH1 knockdown viability, ATP luminescence, 48 h;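 further: 0% = DMSO wells and -100% = cell-free medium wells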
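In this qHTS, HT-1080 cells depleted of IDH1 are exposed for 48 h at 37 °C to compound titrations. Toxicity is scored from CellTiter-Glo luminescence, with DMSO as full viability and medium alone as none.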
TDP1 cell noCPT: qHTS for Inhibitors of human tyrosyl-DNA phosphodiesterase 1 (TDP1): qHTS in cells in absence of CPT; DT40 Tdp1-/- hTDP1 cells, no CPT, ATP luminescence, 48 h; Potency, µM (titrated, usually from 46.2 µM), inactives show at the top dose activity change, negative = growth inhibition, most hits filed as inhibitors; hit rate 15% among 420,000; further: on the % scale 0 is the no-effect control and ±100 the full control effect; nearly all actives have a fitted effect of over 55% in size
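Cells were dispensed at 400 per well, compounds added by pin tool, plates incubated ≥48 hr at 37 °C, then CellTiter-Glo added for 30 min at room temperature before luminescence reading. Line: DT40 Tdp1-/- complemented with hTDP1; camptothecin omitted.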
HepG2 tox-1: counter-screen for TGF-b inhibitors: cytotoxicity in HepG2 cells | HepG2 CAGA-GFP viability, ATP luminescence, 18 h | Potency, µM (titrated, usually from 46.1 µM), inactives show top-dose activity change, negative = cytotoxicity, most hits filed as cytotoxic | hit rate 0.76% among 410,000
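CellTiter-Glo luminescence gave cytotoxicity after 18 hours at 37 degrees C. The cells were HepG2 CAGA-GFP in 1% FBS DMEM, stimulated with 500 pg/mL TGF-beta after compound addition. %Activity was normalised to no-cell wells (complete cell-killing) and DMSO (no toxicity), and curves were fitted and classified.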
TGFb SMAD3 inh: inhibitors of TGF-b signaling; hit rate 1.2% among 410,000; Potency, µM (titrated, usually from 46.1 µM), without a hit: top-dose activity, negative = inhibition, usual class: inhibitors; HepG2 CAGA-GFP TGF-b/SMAD3 reporter, GFP fluorescence, 18 h; TGF-beta stimulated, 500 pg/mL final; AID 588855; further: on the % scale 0 is the no-effect control and ±100 the full control effect; nearly all actives have a fitted effect of over 65% in size
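Using HEPG2 CAGA-GFP reporter cells at 1000 cells/well, we pinned test compounds, stimulated with recombinant TGF-beta (500 pg/mL final) and measured total well GFP after 18 h.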
TGFb confirm: confirmation of TGF-b signaling inhibitors in HepG2 reporter cells. HepG2 CAGA-GFP TGF-b reporter, GFP fluorescence, 18 h; cells stimulated with TGF-beta, 500 pg/mL. AID 720534. Potency, µM (top dose mostly 46.1 µM), for the others: top-dose activity, negative = inhibition, actives largely listed as inhibitors. hit rate 63% among 1,600. shares compounds with TGFb SMAD3 inh; further: on the % scale 0 is the no-effect control and ±100 the full control effect; nearly all actives have a fitted effect of over 65% in size
HepG2 tox-2: toxic to HepG2 cells in TGF-b counterscreen; shares compounds with TGFb SMAD3 inh; HepG2 CAGA-GFP viability, ATP luminescence, 18 h; cells stimulated with TGF-beta, 500 pg/mL; Potency, µM (top dose mostly 46.1 µM), for inactives: at the highest dose activity, negative = cytotoxicity, actives largely listed as inhibitors; hit rate 27% among 1,600; further: on the % scale 0 is the no-effect control and ±100 the full control effect; nearly all actives have a fitted effect of over 70% in size
TGFb CCL64 inh: orthogonal confirmation of TGF-b inhibitors in CCL64 cells. shares compounds with TGFb SMAD3 inh. CCL64 CAGA-GFP reporter, TGF-b stimulated, GFP fluorescence, 18 h. Potency, µM (highest dose often 46.1 µM), for the others: top-dose activity, negative = inhibition, actives largely listed as inhibitors. hit rate 41% among 1,600. AID 720536; further: nearly all actives have a fitted effect of over 65% in size
COP TGFb inh: validation of TGF-b inhibitors in HepG2 COP promoter reporter. hit rate 3% among 1,600. shares compounds with TGFb SMAD3 inh. Potency, µM (doses to about 46.1 µM), inactives show top-dose activity, negative = inhibition, usual class: inhibitors. HepG2 COP-GFP TGF-b reporter, GFP fluorescence, 18 h; cells stimulated by added recombinant TGF-beta. AID 720537; further: nearly all actives have a fitted effect of over 70% in size
Numbers without * were called inactive. The call rests on the fitted dose curve; in most records, active means well fitted curve in the direction sought with a large enough effect; inconclusive means small, poorly fitted or top-dose-only effect, or another doubt; inactive means no such curve, though single readings can be large; an effect the other way counts as inactive or inconclusive. Potency means the concentration at half of the fitted maximal effect.

`O=C1NCN(c2ccccc2)C12CCN(C(c1ccccc1)c1nnnn1Cc1ccccc1)CC2` (configuration not stated) gave HT1080-NT tox -29%, DT40 TDP1 CPT inconclusive, HT1080 IDH1KD tx inconclusive, TDP1 cell noCPT inconclusive, HepG2 tox-1 4%, TGFb SMAD3 inh 11µM*, TGFb confirm 18µM*, HepG2 tox-2 -12%, TGFb CCL64 inh 12µM* and COP TGFb inh -1%.
Screening CCOC(=O)N1CCN(C(=O)Cn2ncc3c4ccccc4n(Cc4ccc(F)cc4)c3c2=O)CC1 returned DT40 TDP1 CPT 1.6µM*, TDP1 cell noCPT 1.8µM*, HepG2 tox-1 -17% and TGFb SMAD3 inh inconclusive.
`Cc1cccc(C(C)C)c1NC(=O)Cn1c(=O)oc2cc(S(=O)(=O)N3CCCC3)ccc21` gave DT40 TDP1 CPT 18µM*, TDP1 cell noCPT 15µM* and HepG2 tox-1 -13%.
`NCc1cccnc1` gave DT40 TDP1 CPT 12% and TDP1 cell noCPT -11%.
`Cn1c(=O)n(C)c2cc(CNCCc3ccc(F)cc3)ccc21` gave DT40 TDP1 CPT 16µM*, TDP1 cell noCPT 26µM*, HepG2 tox-1 -24% and TGFb SMAD3 inh inconclusive.
Screening CC(=O)O[C@@H]1/C=C/[C@](C)(O)C[C@@H](C)C/C=C/[C@H]2[C@H](O)C(C)=C(C)[C@H]3[C@H](Cc4ccccc4)NC(=O)[C@@]123 returned HT1080-NT tox 2.6µM*, DT40 TDP1 CPT 0.58µM*, HT1080 IDH1KD tx inconclusive, TDP1 cell noCPT 0.58µM*, HepG2 tox-1 -36% and TGFb SMAD3 inh 7%.
CCCCn1c(=O)c(C(=O)Nc2ncccc2C)c(O)c2ccccc21 was read as HT1080-NT tox 23µM*, DT40 TDP1 CPT inconclusive, HT1080 IDH1KD tx 16µM*, TDP1 cell noCPT inconclusive, HepG2 tox-1 -18% and TGFb SMAD3 inh 8%.
`Cc1cc(C)nc(N2Cc3ccccc3C2=N)n1` gave HT1080-NT tox -1%, DT40 TDP1 CPT inconclusive, HT1080 IDH1KD tx -23%, TDP1 cell noCPT 23µM*, HepG2 tox-1 -6% and TGFb SMAD3 inh -23%.
For N#CC1=C(N)Oc2c(c(=O)oc3ccccc23)C1c1cccnc1 (configuration not stated) the results were HT1080-NT tox -12%, DT40 TDP1 CPT -18%, HT1080 IDH1KD tx 6%, TDP1 cell noCPT 8%, HepG2 tox-1 3% and TGFb SMAD3 inh -5%.
`C=Cc1cc(OC)c2c(c1)c(=O)oc1c2cc(OC)c2c(O)ccc(C3OC(C)C(O)C(C)(O)C3O)c21` (configuration not stated) gave HT1080-NT tox 9.2µM*, DT40 TDP1 CPT 0.16µM*, HT1080 IDH1KD tx 1.5µM*, TDP1 cell noCPT 0.21µM*, HepG2 tox-1 24%, TGFb SMAD3 inh 1.4µM*, TGFb confirm 0.92µM*, HepG2 tox-2 1.2µM*, TGFb CCL64 inh 2.1µM* and COP TGFb inh 7%.
`COc1ccc(OC(=O)N(C)C[C@H]2OCc3cnnn3CCCC(=O)N([C@H](C)CO)C[C@H]2C)cc1` gave HT1080-NT tox -4%, DT40 TDP1 CPT 1%, HT1080 IDH1KD tx 10%, TDP1 cell noCPT -3%, HepG2 tox-1 -19% and TGFb SMAD3 inh -2%.
Screening Cc1cc(OCC(=O)N2CCN(CCc3ccncc3)CC2)ccc1Cl returned DT40 TDP1 CPT inconclusive, TDP1 cell noCPT inconclusive, HepG2 tox-1 -26% and TGFb SMAD3 inh inconclusive.
For CCCCC[C@H]1CCCCC[C@H](O)C[C@@H](O)[C@H](O)/C=C/C(=O)O1 the results were HT1080-NT tox -27%, DT40 TDP1 CPT inconclusive, HT1080 IDH1KD tx -23% and TDP1 cell noCPT inconclusive.
